Results reported in PubChem BioAssay (NCI).
Compounds without any hit were thinned out: in the full panel of roughly 83,000, 20% have a hit.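 Values shown are percent growth following 48 h exposure of cells in 96-well plates to a single concentration of compound; below 10 was considered active.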 Values without a mark were called inactive. The source made the active and inactive calls.

tested on: HS 578T breast; experiment: NCI-60 one-dose screen, 48 h (100 = growth as untreated, 0 = no growth, -100 = all killed); conditions: 10 µM unless noted
Description: Growth inhibition of the HS 578T human tumor cell line is measured as a screen for anti-cancer activity. Cells are grown in 96 well plates and exposed to the test compound for 48 hours. Compounds are tested at a single concentration, which is 10^-5 M for most compounds. The reported endpoint is percent growth (GI% or GIPRCNT), where numbers from 0 - 100% represent growth inhibition, and numbers from -100% - 0 represent cell death. For example, a value of 40 represents 60% growth inhibition. A value of 0 means no net growth occurred over the course of the experiment. A value of -40 indicates 40% of cells at the beginning of the experiment died by the end of the experiment. A value of -100 means all cells are dead at the end of the experiment.
NCI-60 Human Tumor Cell Lines Screen was performed using the standard one-dose NCI protocol, which is described in more detail at https://dtp.cancer.gov/discovery_development/nci-60/default.htm.
Compounds with GIPRCNT values below 10 were considered active. Activity score was based on GIPRCNT using the following formula: […]
Score is 0 for GIPRCNT values of 100 or above, 50 for GIPRCNT values of 0, and 100 for GIPRCNT values of -100.

SMILES | growth
O=C(Nc1ncc(Cc2ccccc2)s1)c1ccc2c(c1)OCCCO2 | 49.7%
Cc1ccc(CNc2c3ccccc3nc3ccccc23)cc1 | 38.5%
O=C(c1c[nH]c2ccccc12)c1n[nH]c(=S)n1-c1cccc(Br)c1 | 93.8%
CCn1c(-c2cc3c([nH]c4ccccc43)c(-c3cccc(O)c3)n2)n[nH]c1=S | 28.1%
O=P(O)(O)OCC1OC(n2cnc3c(NCc4ccco4)ncnc32)C(O)C1O (stereo not given) | 32.5%
COc1ccc(-c2nn(-c3ccccc3)cc2/C=C/C(=O)NNC(=O)Nc2ccc(C)cc2)cc1 | 99.7%
N#Cc1cncc(-c2ccc3ncnc(Nc4cccc(Cl)c4)c3c2)c1 | 61.2%
Cc1cccc[n+]1C1c2ccccc2-c2ccccc21 | 101%
[2H]C([2H])([2H])Oc1ccc(F)cc1/C=C/C(=O)/C=C(O)/C=C/c1cc(F)ccc1OC([2H])([2H])[2H] | 104%
CNC1=CC(=O)c2c(C(=O)OC)c(C)[n+]([O-])c(C)c2C1=O | 94.1%
CCN1CCN(CC(=O)Nc2ccc(-c3cn4c(n3)sc3cc(Oc5ccnc(C(=O)NC)c5)ccc34)cc2)CC1 | 94%
COc1ccc2c(c1)c(/C(O)=C1\COC(=O)C1=O)cn2Cc1ccc(F)cc1 | 109%
N#C/C(=C\c1ccc(-c2cccc(C(F)(F)F)c2)o1)c1ccccc1 | 86.7%
N#Cc1c(-c2ccccc2)nc(SCc2nnc(-c3ccc(Cl)cc3)o2)[nH]c1=O | 93.8%
N#C/C(=C\c1cn(Cc2ccccc2)c2ccccc12)C(=O)Nc1ncc(Cc2ccccc2Cl)s1 | 21.7%
Cc1cn(-c2cc(NC(=O)c3cncc(C#Cc4c(N)ncc5ccc(F)cc45)c3)cc(C(F)(F)F)c2)cn1 | 54.6%
Cc1ccc(NC(=O)Cn2c(Br)nc3c2c(=O)n(C)c(=O)n3C)cc1 | 8.55% (active)
CC/C=C\C[C@H](O)C/C=C1/C(=O)C=C[C@@H]1C/C=C\CCCC(=O)O | 85%
CCOC(=O)c1c(C)nc2ccccc2c1/C=C/c1cccs1 | 98.9%
O=C1/C(=C/c2ccccn2)NC(=S)N1c1ccccc1Cl | 72.5%

SMILES | growth
COc1ccc(/C=C/C(=O)c2ccc(NC(=O)CSc3nc4c([nH]3)c(=O)n(C)c(=O)n4C)cc2)cc1OC | 81.3%
CN(CCCNC(=O)CCOCCOCCOCCNC(=O)Cc1ccc2ccc3cccc4ccc1c2c34)CCCNc1cc(-c2ccc3ccccc3c2)nc2ccccc12 | -58.9% (active)
CCC1S/C(=N\N=C(\C)c2cc3cc(Cl)ccc3o2)N(c2ccccc2)C1=O (stereo not given) | 52.4%
CC1=C(CCC(C)NCc2ccc(OCCCN3CCCCC3)cc2)C(C)(C)CCC1 (stereo not given) | -52.9% (active)
COC(=O)CC[C@@H]1O[C@@H](c2ccc(F)cc2)[C@@H](O)[C@H]1O | 94.1%
O=C(O)COc1ccc(Cl)c(Cl)c1 | 123%
CC1=CC(c2ccco2)=C2C(N)=NNC2N1 (stereo not given) | 105%
COc1ccc2cc(-c3ccnc4c(N=Nc5ccc(Cl)cc5)c(N)nn34)ccc2c1 | 92.9%
CCNc1ccc(-c2nc3ccccc3n3cccc23)cc1 | 78.6%
COc1cc(C(=O)n2nc(N3CCOCC3)c3cc(-n4cccc4)ccc32)cc(OC)c1OC | 68.5%
N#Cc1c(Nc2ccc(N3CCOCC3)cc2)nc(SCC(=O)c2ccc(Br)cc2)nc1-c1ccccc1 | 105%
CCN1C(=O)N(CC)C2C1NN=c1s/c(=C3\C(=O)N(CCC(C)C)c4ccccc43)c(=O)n12 (stereo not given) | 15%
Cc1cccc(-c2nc(Nc3ccc4ncsc4c3)c3ccccc3n2)n1 | 116%
COc1ccc(C(=S)N2CCN(c3ccc(Cl)cc3)CC2)cc1 | 105%
C/C=C(/C)n1cnc2c(Nc3ccccn3)nc(Cl)nc21 | 97.8%
O=S1(=O)C=C(c2ccccc2)C(c2ccccc2)=C1 | -5.2% (active)
Fc1cccc(-c2ccc3c(c2)C2(CCNCC2)CN3)c1 | 105%
CC1=C(C(=O)Nc2nc(-c3ccc(Cl)cc3)cs2)[C@H](c2ccc(O)cc2)NC(=O)N1 | 106%
CCOC(=O)C(Cc1ccc(OC)cc1)C(=O)OCC | 6.32% (active)
O=C1Nc2ccccc2/C1=C/c1cccn1C(=O)c1ccc(Cl)s1 | 70.8%
